Source: PubChem BioAssay (NCATS)
Records with an inconclusive call do not appear. A number with no mark means an inactive call. Active and inactive are the calls of the source. Calls come from the whole dose curve; as a rule, active = well fitted inhibition curve with a large enough effect; inconclusive = small, poorly fitted or top-dose-only effect, or effect the other way; inactive = flat fitted curve, though single readings scatter.

biological target: ATP-dependent 6-phosphofructokinase (Trypanosoma brucei brucei) (UniProt O15648); assay: qHTS Assay to Find Inhibitors of T. brucei phosphofructokinase: hit validation (AID 492961);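 for activity change, negative = inhibition: luminescence reports ADP formed as PFK phosphorylates fructose-6-phosphate with ATP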; conditions: T. brucei PFK, ADP-Glo luminescence; series mostly up to 51.4 µM; activity change, negative = inhibition: at the top concentration
Sequence (O15648 whole entry, looked up): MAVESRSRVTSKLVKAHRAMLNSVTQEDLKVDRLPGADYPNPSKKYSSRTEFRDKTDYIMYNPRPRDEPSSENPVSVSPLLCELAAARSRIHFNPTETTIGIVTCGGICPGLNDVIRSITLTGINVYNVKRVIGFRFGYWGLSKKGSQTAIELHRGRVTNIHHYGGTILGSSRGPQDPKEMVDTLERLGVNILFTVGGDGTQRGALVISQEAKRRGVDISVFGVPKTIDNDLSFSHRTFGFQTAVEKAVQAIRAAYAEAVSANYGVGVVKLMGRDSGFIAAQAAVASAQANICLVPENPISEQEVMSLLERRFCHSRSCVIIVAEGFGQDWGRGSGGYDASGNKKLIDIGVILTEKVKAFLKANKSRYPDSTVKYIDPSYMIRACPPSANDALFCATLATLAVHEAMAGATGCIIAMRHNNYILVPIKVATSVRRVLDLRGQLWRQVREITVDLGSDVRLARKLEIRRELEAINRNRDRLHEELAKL
How it was run: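 Percent activity derived from corrected luminescence, normalized between 0x and 1x enzyme controls, then fitted to concentration-response curves. Conditions: 1.25 nM PFK, 0.1 mM ATP, 0.5 mM F6P, 45 min RT.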
% is set by controls: 0 for no effect and ±100 for the full control effect; potency is the fitted concentration of half-maximal effect.

Compound	activity change, negative = inhibition	Potency
O=C(O)CCC(=O)c1ccc(-c2ccccc2)cc1	5.97% [at 24.3 µM]	
CCCC(=O)O	-0.335%	
CC(=O)Nc1ccc(OC(=O)c2ccccc2O)cc1	-6.68%	
CC(C)Cc1ccc([C@@H](C)C(=O)NS(C)(=O)=O)cc1	-1.81%	
O=C(O)COc1ccccc1/C=N/NC(=O)c1ccncc1	-9.63%	
CCC(C(=O)NC(N)=O)c1ccccc1 (centres undefined)	4.38%	
CO/N=C(/C(=O)N[C@@H]1C(=O)N2C(C(=O)O)=C(COC(N)=O)CS[C@H]12)c1ccco1	6.94%	
Cc1nc(NS(=O)(=O)c2ccc(N)cc2)nc(C)c1Br	-1.41%	
C=CCN1CCCC1CNC(=O)c1cc(S(N)(=O)=O)cc(OC)c1OC (centres undefined)	4.49%	
CN1C(=O)C[C@@H](C(=O)N[C@@H](Cc2cnc[nH]2)C(=O)N2CCC[C@H]2C(N)=O)NC1=O	-6.42%	
O=C(O[C@H]1CN2CCC1CC2)N1CCc2ccccc2[C@@H]1c1ccccc1	1.35%	
CN1CCCC(CN2c3ccccc3Sc3ccccc32)C1 (centres undefined)	3.37%	
CC12CCC(C1)C(C)(C)C2=O (centres undefined)	4.36%	
OC/C=C/c1ccccc1	-2.16%	
Cc1ncc(C[n+]2csc(CCOP(=O)(O)O)c2C)c(N)n1	0%	
Cc1cccc(C)c1NC(=O)C1CCCCN1C (centres undefined)	7.66%	
O=C(CCCN1CCC(C(=O)c2ccc(F)cc2)CC1)c1ccc(F)cc1	2.16%	
Cc1cc(-c2ccc(N=Nc3c(S(=O)(=O)O)cc4cc(S(=O)(=O)O)cc(N)c4c3O)c(C)c2)ccc1N=Nc1c(S(=O)(=O)O)cc2cc(S(=O)(=O)O)cc(N)c2c1O		28.2 µM (active)
OC1OC[C@@H](O)[C@H](O)[C@@H]1O (some centres undefined)	-1.73%	
NC(N)=O	0.386%	

Compound	activity change, negative = inhibition	Potency
O=C(O)CCCC/C=C(\c1ccccc1)c1cccnc1	11.3%	
O=P(O)(O)OP(=O)(O)OP(=O)(O)O	3.06%	
CCN(CC)CCOC(=O)c1cccnc1	-7.77%	
Oc1ccc(Cl)c2c1CCC2	-2.38%	
OCCCNc1ccccc1	-2.68%	
FC(F)(F)C(F)(F)C(F)(F)C(F)(F)C(F)(F)C(F)(F)F	-7.24%	
Oc1cc(O)cc(O)c1	-0.381%	
CC/C(=C(/CC)c1ccc(OP(=O)(O)O)cc1)c1ccc(OP(=O)(O)O)cc1	0.82%	
O=C1c2ccccc2C(=O)C1c1ccc(Cl)cc1	17%	
O=C1[O][Bi][O]c2ccccc21	-13.6%	
CC(C)NCC(O)COc1ccccc1-n1cccc1 (centres undefined)	-2.01%	
CCCCC[C@H](O)/C=C/[C@@H]1[C@H]2C/C(=C/CCCC(=O)O)O[C@H]2C[C@H]1O	9.58%	
O=P(O)(O)OP(=O)(O)O	-13.3%	
CC(=O)Oc1cccc(C(=O)O)c1OC(C)=O	-0.444%	
CC(C)C1=CC2=CC[C@@H]3[C@](C)(CCC[C@@]3(C)C(=O)O)[C@H]2CC1	-1.23%	
Cc1c(C)c2c(c(C)c1OC(=O)CCC(=O)O)CC[C@@](C)(CCC[C@H](C)CCC[C@H](C)CCCC(C)C)O2	-0.925%	
S=C=Nc1ccc(N=C=S)cc1	0%	
N#Cc1ccc2c(c1)N(CCCN1CCC(O)CC1)c1ccccc1S2	-0.594%	
C=CC[N+]1([C@H]2C[C@H]3[C@@H]4CC[C@H]5C[C@H](O)[C@@H](N6CCOCC6)C[C@]5(C)[C@H]4CC[C@]3(C)[C@H]2OC(C)=O)CCCC1	4.04%	
